Sampled rows, rich in hits. Any-hit rate of the full collection: about 4.5%.
NALP3 yeast inh: blocks the NALP3 inflammasome reconstituted in yeast; Yeast reconstituted NLRP3/ASC/caspase-1, beta-gal luminescence, 24 h; inhibition, % at 10 µM; hit rate 0.39% among 330,000;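 active means inhibition of 50% or more; inactive means inhibition below 50%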;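 further: plate controls were induced DMSO wells for no effect and uninduced yeast grown without galactose for full effect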
SKKanGAS inh: inhibitors of SKKanGAS S. pyogenes growth in kanamycin (SK-promoter or general growth effect); inhibition, % at 7.5 µM; AID 1662; hit rate 1.3% among 300,000; BacTiter-Glo, 6 h;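 active means mean replicate score, as percent of positive control median, at least 50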;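 further: strain carries kanamycin resistance gene driven by streptokinase promoter and grows in 40 µg/ml kanamycin; loss of luminescence reflects streptokinase promoter inhibition or plain growth inhibition; 0% = median of DMSO wells and 100% = positive control at its reference dose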
TIM10 inh: TIM10 yeast growth inhibition | S. cerevisiae TIM10 strain growth, BacTiter-Glo luminescence, 24 h | inhibition, % at 10 µM | hit rate 1.4% among 330,000;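 active means inhibition of 40% or more at the single tested concentration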;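 further: wild-type TIM10 isogenic control strain grown at permissive 25 °C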
tim23-1 inh: inhibits growth of tim23-1 mutant yeast; inhibition, % at 20 µM; S. cerevisiae tim23-1 growth, BacTiter-Glo luminescence, 24 h; hit rate 1.3% among 330,000; AID 463212;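 active means growth inhibition of the mutant yeast at or above 50%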;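 further: temperature-sensitive mutant grown at 25 °C; plate controls were DMSO-treated mutant yeast for no effect and medium wells lacking yeast for full effect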
PfHsp90 yeast 2: reduces growth (ATP signal) of yeast expressing P. falciparum Hsp90. S. cerevisiae expressing PfHsp90, BacTiter-Glo ATP, 48 h; yeast lacking PDR1 and PDR3 efflux regulators. inhibition, % at 9.4 µM. hit rate 0.32% among 310,000. AID 504621;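 active means every replicate shows inhibition above about 80%, whatever the replicate mean, limit read from the data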;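 further: 0% = DMSO neutral controls and 100% = 20 µM radicicol positive controls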
tim10-1 inh: inhibits growth of tim10-1 mutant yeast | S. cerevisiae tim10-1 ts strain growth, BacTiter-Glo, 24 h | inhibition, % at 20 µM | hit rate 2.2% among 330,000 | AID 463190;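 active means inhibition of at least 40%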;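 further: mutant grown at 25 °C; 0% = DMSO wells with yeast and 100% = wells holding no yeast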
tim23-1 conf: tim23-1 yeast growth inhibition, confirmed. shares compounds with tim23-1 inh. S. cerevisiae tim23-1 growth, BacTiter-Glo luminescence, 24 h. inhibition, % at 20 µM. hit rate 83% among 4,400. AID 463218;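 active means inhibition above about 39% in either of two replicate wells at 20 µM, limit read from the data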;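 further: temperature-sensitive tim23-1 mutant grown at 25 °C; 0% = DMSO wells with yeast and 100% = medium wells without yeast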
* = called active by the depositor; . = no result shown.

SMILES	NALP3 yeast inh	SKKanGAS inh	TIM10 inh	tim23-1 inh	PfHsp90 yeast 2	tim10-1 inh	tim23-1 conf
CC(=O)NC(c1ccccc1)c1cc(Cl)c2cccnc2c1O (configuration not stated)	35.5	79.0*	3.6	55.5*	106.5*	14.8	67.0*
Cc1nn(-c2ccccc2)c(C)c1/C=N/NC(=O)c1cc(C23CC4CC(CC(C4)C2)C3)[nH]n1	22.2	64.3*	31.8	52.6*	-6.5	23.6	47.2*
CC(=O)N1CCN(CC(=O)Nc2ccccc2C(=O)Nc2ccccc2)CC1	8.2	.	-6.5	-4.5	-8.6	-11.9	.
CN1CCN(Cc2c(O)ccc3cc(Br)ccc23)CC1	24.7	-0.9	0.5	16.7	.	29.8	.
O=C(Nc1ccc(C(=O)O)cc1)Nc1ccc([N+](=O)[O-])cc1	0.4	10.2	1.7	4.1	-23.9	3.3	.
O=C(c1ccc(-c2nc3ccccc3s2)s1)N1CCOCC1	12.9	-0.6	14.9	53.3*	.	4.4	43.9*
O=C(O)C1OC1(c1ccccc1Cl)c1ccccc1Cl (configuration not stated)	.	.	.	.	-5.9	.	.
O=C(NC1CCCCC1)NS(=O)(=O)c1ccc2c(c1)CCC2	.	.	.	.	-38.4	.	.
CCN(Cc1ccccc1)C(=O)c1cc(S(=O)(=O)N2CCOCC2)cn1C	4.9	2.7	-0.9	-8.8	-3.7	-22.0	.
CC(C)(C)c1csc(NC(=O)c2ccc(Br)o2)n1	22.3	1.2	23.5	53.2*	-30.4	30.2	48.2*
COc1ccc(NC(=O)CSCC(=O)Oc2c(OC)cccc2OC)cc1	-3.1	-2.5	13.8	40.7	-10.0	30.7	.
COc1ccc(S(=O)(=O)Nc2ccccc2C(=O)Nc2nc(-c3ccc(F)cc3)cs2)cc1OC	5.4	35.6	28.9	35.6	-9.6	30.5	.
NC(=O)C1CCN(C(=O)c2ccc3c(=O)n(Cc4ccco4)c(SCC(=O)c4ccccc4)nc3c2)CC1	-7.8	4.4	3.2	57.6*	8.7	22.1	18.0
Cc1ccnc(NC(=O)c2ccc(S(=O)(=O)N3CCCC3)cc2)c1	14.7	-2.7	12.0	12.8	3.2	13.1	.
COc1ccc(CC(=O)Nc2c(C(=O)N3CCN(c4ncccn4)CC3)oc3ccccc23)cc1	7.6	1.3	21.9	23.5	-8.7	24.3	.
CC1CC1C(=O)Nc1nc2ccc(Cl)cc2s1 (configuration not stated)	23.3	5.5	34.0	55.7*	-66.6	39.6	53.2*
CC(=O)N1CCc2cc(S(=O)(=O)CCC(=O)NCc3ccc(F)cc3)ccc21	6.9	6.2	11.9	-7.0	-0.5	16.4	.
N=c1c2c(-c3ccccc3)c(-c3ccccc3)n(Cc3ccco3)c2ncn1Cc1ccccc1	23.6	35.9	31.4	86.5*	15.9	30.1	58.7*
COC(=O)c1ccc(N=NN2CCCCC2)cc1	28.1	-2.5	2.6	19.5	22.9	20.3	.
Oc1c(Br)cc(Br)cc1CNc1cnc2ccccc2c1	29.7	61.3*	-3.3	71.6*	-0.6	38.0	64.8*
CCOC(=O)C(=Cc1ccc(OCc2ccc([N+](=O)[O-])cc2)c(OC)c1)C(=O)OCC	6.4	-0.6	30.6	14.2	21.8	14.4	.
COc1cccc(N=Nc2ccc(O)c3ncccc23)c1	37.9	79.5*	38.2	61.5*	102.1*	-23.2	55.8*
CSc1ccc(/C=C(\C#N)C(=O)NC2CCCCC2)cc1	8.7	-4.4	30.8	50.0	16.7	35.2	50.8*
CCOc1ccccc1NC(=O)C(=O)N/N=C/c1cc(Br)ccc1O	0.8	23.0	18.0	58.8*	-7.1	25.0	51.1*
CCCOc1ccc(/C=c2\sc3ncnn3c2=O)cc1	19.8	0.3	18.9	47.1	23.1	32.2	.
CCOC(=O)c1c(C=O)c2sc(C)cc2n1C	33.8	-10.7	-6.6	53.0*	-5.4	-1.4	45.2*
Oc1c(C(c2ccccn2)N2CCCCC2)cc(Cl)c2cccnc12 (configuration not stated)	18.7	54.2*	-16.7	52.9*	4.7	19.9	64.0*

Screening results as filed in PubChem BioAssay.
